# Test results as given in the supplement of paper PMC12632987.
# The full ranking holds about 1,800 sequences; the median of “median log2 fold change of GCK-ALFA target abundance (FLAG IP / Myc IP barcode read proportion)” is about 0.14, and the lowest 2% start at about -0.84. The sample as a whole holds a higher share of the lowest values than the screen did.
# T1: TRAF2, Q12933
# T1 chain: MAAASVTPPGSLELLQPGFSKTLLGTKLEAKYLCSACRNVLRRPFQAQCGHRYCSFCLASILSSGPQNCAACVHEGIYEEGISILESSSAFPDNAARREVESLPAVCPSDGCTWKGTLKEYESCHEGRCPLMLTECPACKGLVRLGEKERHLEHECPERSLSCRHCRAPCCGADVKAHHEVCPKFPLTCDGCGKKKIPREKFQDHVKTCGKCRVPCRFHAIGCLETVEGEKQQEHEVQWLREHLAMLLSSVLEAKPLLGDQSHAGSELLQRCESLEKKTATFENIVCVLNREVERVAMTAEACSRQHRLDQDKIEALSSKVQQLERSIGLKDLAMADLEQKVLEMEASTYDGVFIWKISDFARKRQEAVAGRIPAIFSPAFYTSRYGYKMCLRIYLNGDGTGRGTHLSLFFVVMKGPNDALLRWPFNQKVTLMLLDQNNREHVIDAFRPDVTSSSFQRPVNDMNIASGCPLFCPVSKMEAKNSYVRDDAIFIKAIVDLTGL
# B1: traf2_out_20_38_2022 (protein)
# chain: SEEEEEKKKLEELVKVANEAYDEYTARFAEWKAAGKTVEEIAEEVKERIRELLTAAGLEEEAEILIEEVDLALKSPEAERLLVRTLARAVALVHQKELQK
# B2: traf2_out_13_95_1078 (protein)
# chain: SAEANKKIMEIADEMLEKSLKILKELSKKVADNPEMKAAVEEAIHLAETQGINAAIHLLEKLSEANPEYKELLDEAIKKLKEIKEEAGKKVAEILKEEKE
# B3: traf2_out_11_155_677 (protein)
# chain: EKKREINNALVDEMAAIDDATRAALDAIVDAAAAAHPEHAAALRAARDATRPYPGSSRGRALAALFRELGLEDYAAQVEALLAAAQKEKNAALKAHEAKL
# B4: traf2_out_20_3_2096 (protein)
# chain: EELKKELEKALEEAEKLIKEAIKLADEETAKKLKELLKKLKEAKELPLDDQLVELSEVRRELLELAEKAKKEGKEELAKILEEAADKINRAMNLAYKIIE
# B5: traf2_out_17_178_1700 (protein)
# chain: SKEEIRKKISELTDELIDHADRYGTALLARLRAEGVLSPEELAALDAALASGSNRTLLATAEELIPRSAASPETRALLAEWRAETREIAKKIAEAYEKYE
# B6: traf2_out_18_167_1855 (protein)
# chain: EEELKKKLEEATDELVKLSEVKRLARTALQLLETDPAAFPAAKAALIAALRAHGELAHLADRLEAAPPEEQPAVLEEIVEEAQRLANEKYKEIEELRKKL
# B7: traf2_out_5_63_2338 (protein)
# chain: SEREELTALAREADRAVRAILEALKAGKREEARKLVEEVAKDPELLRTAIGIARAELKYYSLQPEKKEEEKIAKELLKLLEEAAKRREEEERREREEALA
# B8: traf2_out_17_178_1715 (protein)
# chain: TKEAARAEISAATDEMIDLAEAAAARLLAIAEAEGSLSPEELAELRRARRLGSARTTRALMRRAIPRSPSAAEVQALLDDFEKRYAELSKKIAEALKKYE
# B9: traf2_out_15_180_1332 (protein)
# chain: MTEEELEKRIELVAEVADEADERVREELAAAGVTSPEHLALARSGVRAVITHVFAGWEEEAEEVEEIVAARLPEELRPLFRRLVEEARRRAEEALERLKK
# B10: traf2_out_6_3_2519 (protein)
# chain: MEESLREDARTVLKNMGITTAEQLLRLVKAEVNAVKKLVSRKDVDRADLAGAESVLALTRAMVEVAAEELPDLTEEQKAEMLELIEEAEKLVEEKRKELE
# B11: traf2_out_6_3_2518 (protein)
# chain: MEESIRRDAAKVLENMGITTAEQLLRLVKANVNAVKKLVSRKDVDRADLAGAESVLNLTRAMVEVAAETLPDLTEEQKAEMLALIEEARELVEKKRKELE
# B12: traf2_out_6_3_2529 (protein)
# chain: SEEKLREDARTILENMGITTAEQLLRLVKAEVNAVKQLVSRPDVDRADLAGARSVLALTRAMVEVAAETLPSLTPEQAEEALALIDETEKLVEKREKELE
# B13: traf2_out_20_3_2058 (protein)
# chain: SELDEEIEKKTKELEKKLAELAKLLPPEEAAELAKAWAEVKKAAKEGLEEFLIAVSKLRRLLLELSEEARARGDEKTAKLLEEAAEIAQEIAHLIYKKIE
# B14: traf2_out_1_158_906 (protein)
# chain: STAVNTLYAVATSIADVYAELAKERGLEKAAALLEKLKEDIKELYEKNKNASLEEFAKKVLELIEEKEKESESLPEEDKALVDIAFRQIKSGVEQVVKLA
# B15: traf2_out_16_177_1453 (protein)
# chain: ELDRLMDRLVILSELRRAALLAVEGRGDEYREHLARARELAEEAGDEEALALADRIEALIAENTPEAKEELKKLAEELQKEAQKLALEAEKLIKERAKEE
# B16: traf2_out_11_169_827 (protein)
# chain: EEAEKNRKINDKALELEDKAKKEFKEFVLKLAKEDGLDVEEIKKIFEENKNKSLSAQAAAVIEYFKSKGKEEAAKKVLEKYEELKEKINKEVTAFIKELE
# B17: traf2_out_11_155_748 (protein)
# chain: EERRKLLQEMNDKITELFDKAREEALKIAEEAAKKHPEHAEEIKKKIEETKGFSYRSFILSMIELFEELGLEEEAKKLKELLEKTQKEANKIVQETEKKL
# B18: traf2_out_20_3_2118 (protein)
# chain: EELEEELEKELEEALKLLKEAAKLADKKTAKKLEKLAKRLKESRKLSPSDRLVVVSEVRREVRRLRLEAEKKGDKKLAKVLDEAAEELNRAANLLMKIIE
# B19: traf2_out_13_95_1130 (protein)
# chain: SRETAEKIMEIADEMLDKVLEILKELLKKFEKAGVGVEEIKEAIYLAEHQSINEAIKLLEELAKKYPEFKEELNKAIEEIKKLRREAGKKVAEILKEEKE
# B20: traf2_out_11_79_936 (protein)
# chain: EEKRQELLKKLEEALKLLKELLEKMKAGTISEEERKEMLDEIERLLQRAAQLALELGLSDTLVEISEAKRHVRLAYSGDLEALEKAIKELEEAIKLVEEA
# B21: traf2_out_17_162_1640 (protein)
# chain: SPVEEFKERVEKELKELEKRVEELEEKSKKIDEYSKEELSDLIVEASEVKRRARELKQEVLAAKDLIPEEERARILKRLEEIIERAQRIAQKFYDKYLSL
# B22: traf2_out_13_95_1154 (protein)
# chain: SKELAEKIMEIADKMLDKSKEILKELLEIAKKKGKLEEEVQEALYLAETRSINEAIHKLKELAKKYPEFKEELEKAIKELEELKREAGKEVAKLIKEEKE
# B23: traf2_out_13_95_1160 (protein)
# chain: SKELAKKIMEIADEMLDESEKILEELLKIAKEKGKLEKEVQEALDLARYRSINEAIHKLEELAKKYPEFKEEFEKAIKKLKELKREAGKKVAKLIKEEEE
# B24: traf2_out_13_95_1105 (protein)
# chain: SAETAEKIMEVADEMLEKSEKLLEELLKIAKEKGKLVEEVQEALDLARYRSINEAIHKLKELAKKYPEFKEEFEATIKELEELKREAGRKVAEILKEEKE
# B25: traf2_out_17_162_1603 (protein)
# chain: SSLEKKKEELLKKKEELKEELKRLTEKLKNIEKLSKEELSDLLVEASEKKREALEALEKIEELKDELDPEEYEKLSTEFEELAEEFQRIANKFYKELEKK
# B26: traf2_out_6_156_2407 (protein)
# chain: MVEEIFEEAMKEIKELIKKLSEASEEKKISYISKIAGTFYRALQRLREAGASVEELEEFIKRMMEKIKEWLDEEGLPEDIKNLILSSLKAVGDVALEEAK
# B27: traf2_out_17_162_1641 (protein)
# chain: SAAEELRKRLLEELERLEKELKELEEKSKKIDEYTKEELSDLIVEASEARRRARELIEEVDRNRSLLDPEEYEELKKRLEEIAERLNRIAQKFYDKYLEL
# B28: traf2_out_17_162_1479 (protein)
# chain: MSIEEKVERLERELEELEEEARRLREELERLEEKSKEEITDLLVEVSEARRRALELAEEFEELAPEIGEEKARELADRAREIAEELQRIANEIYKELEKK
# B29: traf2_out_17_60_1760 (protein)
# chain: GPEERKKELAEEARRKIEEARRLVEEVRKKLEAGTLTADEAMDYLVELSEKRRELRRLAEELRAEGPEFEPLIEELERAIEEVERTMNEVGKELERLLAA
# Target: T1, TRAF2, Q12933
# Test: median log2 fold change of GCK-ALFA target abundance (FLAG IP / Myc IP barcode read proportion) (log2 ratio); each designed protein is fused to an ALFA-tag nanobody in HEK293 cells to bring the named protein to FLAG-tagged glucokinase (GCK); Myc marks an untargeted standard; higher = target protein stabilised (more abundant)
# Details: target protein: 3xFLAG-MCP-GCK-ALFA reporter; HEK293 landing pad (RPLP)
# Outline: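 An ALFA-nanobody-fused binder library was recombined into HEK293 landing-pad cells and induced with 2 μg mL^−1 doxycycline. Cells were transfected with a plasmid expressing a FLAG-tagged target and a Myc-tagged standard. After 48 h, lysates underwent anti-FLAG and anti-Myc immunoprecipitation, and circular RNA barcodes were reverse transcribed, amplified and sequenced. Target abundance is the per-binder median log2 ratio of FLAG to Myc barcode read proportions. Barcodes needed ≥10^−7 proportion in both replicates, binders ≥3 barcodes per replicate, and a 10^−6 pseudocount was added; the two replicates were pooled.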
row,Binder,median log2 fold change
1,B1,-0.885
2,B2,0.00315
3,B3,-0.00384
4,B4,0.177
5,B5,0.0128
6,B6,0.405
7,B7,0.165
8,B8,-0.171
9,B9,-0.0893
10,B10,-0.45
11,B11,-0.905
12,B12,-0.16
13,B13,0.144
14,B14,0.0998
15,B15,-0.267
16,B16,-0.542
17,B17,0.302
18,B18,0.107
19,B19,-0.433
20,B20,0.397
21,B21,0.0147
22,B22,-0.148
23,B23,-1.21
24,B24,-0.477
25,B25,0.253
26,B26,0.175
27,B27,0.177
28,B28,0.0731
29,B29,0.112
